# Compound activity from PubChem.
# HCMV inh: blocks human cytomegalovirus replication. 410,000 compounds, 4.5% hits. HFF cells, HCMV-luciferase reporter, 72 h; hits give low values. AID 1259415. activity change, negative = inhibition, % at 57.5 µM; in the data active means activity change below about -60%; inconclusive means no clear call, values can overlap the other calls; inactive means above about -39%
#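 HFF cells seeded 16 h at 37C, treated with compounds, infected with luciferase-reporter HCMV at MOI 1 PFU/cell; luciferase read at 72 h post infection, normalized to buffer-only and Salinomycin controls.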
# Sm TGR block: blocks Schistosoma mansoni thioredoxin glutathione reductase | Q962Y6 | purified TGR, DTNB reduction, TNB absorbance 405 nm | Potency, µM (top dose mostly 114 µM), inactives show at the top dose activity change, negative = inhibition, most hits filed as inhibitors | 360,000 compounds, 3% hits; further: potency means the concentration at half of the fitted maximal effect; nearly all actives have a fitted effect of over 60% in size
#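 TGR 20 nM + NADPH 100 uM (dispensed conc.), cpd preinc 15 min RT; start with NADPH (500 uM addition) then DTNB (15 mM addition). Kinetic TNB absorbance, 405 nm filter. Four-parameter Hill fit across titration.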
# HCV inhibitor: HCV inhibition. Huh7.5.1 HCVcc-Cre infection, luciferase reporter, 44 h. Potency, µM (highest dose often 41.8 µM), without a hit: at the top dose activity change, negative = inhibition, most hits filed as inhibitors. 340,000 compounds, 3.4% hits. AID 651820; further: potency means the concentration at half of the fitted maximal effect
#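 Reporter virus HCVcc-Cre (~0.5 moi) infects cells exposed to compound; seeding density 1,000 cells/well with 4 h settling beforehand. Luminescence, 15 sec read, taken 44 h post-infection following a 15 min RT substrate incubation.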
# VACV mCherry inh: inhibitors of vaccinia virus infection (mCherry reporter signal) | Potency, µM (highest dose often 36.5 µM), for inactives: top-dose activity change, negative = inhibition, hits mostly inhibitors | Vaccinia virus mCherry reporter infection, fluorescence | 310,000 compounds, 0.63% hits | AID 720579; calls by dose curve; tested in A549 cells; further: potency means the concentration at half of the fitted maximal effect; nearly all actives have a fitted effect of over 35% in size
# Vaccinia Venus: inhibitors of vaccinia virus (Venus reporter); Vaccinia virus Venus reporter expression, fluorescence; Potency, µM (doses to about 36.5 µM), inactives show top-dose activity change, negative = inhibition, actives largely listed as inhibitors; AID 720580; 330,000 compounds, 0.46% hits; calls by dose curve; tested in A549 cells; further: potency means the concentration at half of the fitted maximal effect; nearly all actives have a fitted effect of over 30% in size
# FMDV inh: antivirals against foot and mouth disease virus. Potency, µM (highest dose often 57.9 µM), inactives show at the highest dose activity change, negative = inhibition, hits mostly inhibitors. 410,000 compounds, 1.2% hits. FMDV antiviral cell-based qHTS; calls by dose curve; tested in HEK293T cells; further: read-out not given here; potency means the concentration at half of the fitted maximal effect; nearly all actives have a fitted effect of over 45% in size
# Numbers without * were called inactive; i = inactive; ? = inconclusive; . = no result given; [ ] = remark or other dose. Shown are actives, neighbours in structure and some others; about 9.3% of the full set was active somewhere. Unless noted, the call rests on the fitted dose curve; in most records, active means well fitted curve in the direction sought with a large enough effect; inconclusive means small, poorly fitted or top-dose-only effect, or another doubt; inactive means no such curve, though single readings can be large; an effect the other way counts as inactive or inconclusive. On the % scale 0 is the no-effect control and ±100 the full control effect.
SMILES,HCMV inh,Sm TGR block,HCV inhibitor,VACV mCherry inh,Vaccinia Venus,FMDV inh
CCOC(=O)c1c(-c2ccc(-c3ccccc3)cc2)csc1NC(=O)CCN1CCOCC1,-24.5,8.0%,?,?,?,-24.8%
CN(CC(=O)NCc1ccc2c(c1)OCO2)S(=O)(=O)c1ccc(Cl)cc1,0.0,.,?,.,.,-10.5%
CCC(C)NCCCOc1cc(Cl)ccc1Cl (stereo not given),93.0,-6.7%,-20.7%,-22.9%,-21.3%,-21.4%
CN1CCN(Cc2nc3ccccc3n2C)CC1CCO (stereo not given),50.2,?,9.8%,.,.,-10.4%
O=C(O)c1ccc(OCc2ccc(C(=O)O)o2)cc1,30.3,-10.0%,2.4%,-13.8%,1.5%,17.1%
O=C(OCC(=O)N1CCc2ccccc21)C1=COCCO1,-32.5,22.4µM*,9.8%,.,.,-8.5%
CC(C)=N/N=C1/NC(=O)C(c2ccc(Cl)cc2)S1 (stereo not given),-9.4,.,2.2%,-24.6%,-12.9%,-14.4%
COc1ccc(/C=N/NC(=O)c2cc3c(OC)ccc(OC)c3[nH]2)cc1O,?,6.0%,?,7.08µM*,?,-0.9%
CC(Oc1cccc(Cl)c1)C(=O)Nc1ccc([N+](=O)[O-])cn1 (stereo not given),-36.3,-19.8%,-29.2%,-13.3%,-5.1%,0.0%
Cc1ccc(S(=O)(=O)N2CCOCC2)cc1C(=O)Nc1nc(-c2ccccn2)cs1,-87.1*,.,?,?,?,?
COc1cccc(/C=N/NC(=O)CNC(=O)C(c2ccccc2)c2ccccc2)c1O,17.5,3.5%,?,3.55µM*,?,38.9%
Cc1nc(-n2nc(C)c(Cc3ccc(Cl)cc3)c2C)sc1C(=O)N1CCCCC1C (stereo not given),16.2,-3.2%,.,-9.5%,-23.2%,4.8%
COc1ccc(C(=O)N/N=C\C(C)=C\c2ccccc2)cc1OC,7.4,.,?,?,-28.3%,-13.3%
COc1ccc(CN2CCN(c3ncnc4scc(-c5ccc(F)cc5)c34)CC2)cc1,20.7,0.3%,?,-15.3%,-16.5%,?
COc1ccc2c(C)cc(=O)oc2c1,-101.9*,.,-29.6%,-0.7%,-11.1%,-22.2%
CCOC(=O)Cn1c(=O)n(C2CCCCC2)c2nc(-c3cccc(F)c3)nc(C(N)=O)c21,6.6,-10.4%,.,-3.5%,2.1%,-12.9%
COc1ccc(/C=N/NC(=O)c2cnccn2)cc1O,11.9,4.4%,12.5%,i,-10.7%,17.2%
c1ccc(OCc2cc(-c3ccccc3)no2)cc1,19.0,0.1%,-22.0%,i,-0.3%,31.2%
N#Cc1c(NC(=O)C2CC=CCC2C(=O)O)sc2c1CCCCCC2 (stereo not given),-36.8,-3.1%,1.5%,i,-13.7%,-18.9%
Cc1cc(Br)ccc1NC(=O)CNC(=O)CN(C)C1CCS(=O)(=O)C1 (stereo not given),-5.0,-8.7%,7.7%,-5.7%,-3.5%,-7.4%
COc1cccc(C(=O)/C=C/Nc2cccc(O)c2)c1,127.9,-0.7%,-2.9%,.,.,12.6µM*
O=C(C1=C[C@@H](c2ccccc2)C[C@@H](OCCCCO)O1)N1CCOCC1,9.7,39.8µM*,13.3%,-13.8%,-2.5%,9.3%
S=C(Nc1ccccc1)Nc1ccc(OCc2ccc(Cl)cc2Cl)cc1,-80.1*,0.5%,?,.,.,0.316µM*
Cc1ccc2c(Cl)c(C(=O)NCC3CCCO3)sc2c1 (stereo not given),109.1,3.3%,2.24µM*,.,.,24.6%
Cc1ccc(/C=C/C(=O)Nc2sc3c(c2C#N)CCCC3)o1,2.4,44.7µM*,?,.,.,-20.9%
SMILES,HCMV inh,Sm TGR block,HCV inhibitor,VACV mCherry inh,Vaccinia Venus,FMDV inh
C#CCOc1nc2c(c(=O)n(C)c(=O)n2C)n1Cc1ccccc1,-38.9,-9.7%,12.6µM*,.,.,?
O=C1c2c(O)cc(O)cc2O[C@H](c2ccc(O)cc2)[C@H]1O,-6.8,.,-4.9%,-4.1%,-4.0%,-11.0%
O=C1CN(C(=O)COC(=O)C2=COCCO2)c2ccccc2N1,16.8,-0.4%,15.3%,.,.,3.2%
S=C(NCCSCc1ccc(Cl)c(Cl)c1)Nc1ccccc1,-21.7,.,-9.6%,i,-25.4%,13.5%
COc1ccc2[nH]c3c(c2c1)CCN1C(=O)C(CC(=O)NCCC2=CCCCC2)C[C@H](C(=O)N2CCOCC2)[C@@]31C (stereo not given in full),-2.3,.,?,-27.8%,?,-9.5%
Cc1ccc(NC(=O)c2cc(S(=O)(=O)N3CCc4ccccc43)cn2C)c(Cl)c1,-60.7*,-8.7%,.,-18.3%,-10.8%,-9.5%
Oc1ccc(N2CCN(c3ccnc4cc(Cl)ccc34)CC2)cc1,-65.8*,?,-24.9%,?,4.9%,-12.2%
O=[N+]([O-])c1ccccc1CNCCCCCO,-11.4,50.1µM*,20.4%,-4.0%,-12.2%,1.9%
Cc1cc(Br)cc2c(C(=O)NCC3CCCO3)cc(-c3cccs3)nc12 (stereo not given),-9.5,2.6%,-9.8%,-15.3%,-14.8%,8.7%
COc1ccc(OC)c2[nH]c(C(=O)N/N=C/c3ccccc3O)cc12,-92.5*,-9.0%,3.16µM*,?,?,?
C[C@]12c3[nH]c4ccccc4c3CCN1C(=O)C(CC(=O)NCC13CC4CC(CC(C4)C1)C3)C[C@@H]2C(=O)N1CCCCC1 (stereo not given in full),-76.4*,.,1.4%,?,-28.6%,-22.3%
CC(=O)N1CCC2(CC1)C/C(=N\NC(=S)Nc1ccccc1F)c1cc(O)ccc1O2,-82.4*,7.3%,?,?,-15.9%,-4.0%
Cn1cc(S(=O)(=O)N2CCOCC2)cc1C(=O)NCCc1ccccc1,.,89.1µM*,1.8%,9.2%,2.0%,6.7%
O=S1(=O)CCC(NC(=S)NC2CCS(=O)(=O)C2)C1 (stereo not given),-4.1,-8.6%,1.7%,i,-8.1%,7.0%
CCN(CC)CCCNC(=O)c1oc2ccc3c(c2c1C)C(O)CC(C)(C)O3 (stereo not given),18.9,0.0%,12.7%,.,.,-13.0%
CN(C)S(=O)(=O)c1ccc(N2CCCC2)c(C(=O)Nc2ccccc2N2CCOCC2)c1,14.3,-12.0%,22.8%,-7.4%,-6.8%,3.3%
